MEKK2wt PB1 HTS: modulators of MEK5 binding to wildtype MEKK2, primary screen, biochemical, multiplex bead flow cytometry, Alexa488-MEK5; binding response (% of control), % at 10 µM; Alexa488-MEK5 binding to MEKK2 WT; actives lie on both sides; Mitogen-activated protein kinase kinase kinase 2 (Homo sapiens), Q9Y2U5; 1.1% of 290,000 active; AID 1531, 2009; in the data active means binding response below about 67% or above about 130%
MEKK2 mut-MEK5: MEK5 binding signal on mutant MEKK2 PB1, primary screen, biochemical, multiplex bead flow cytometry, Alexa488-MEK5. 0.35% of 290,000 active. Alexa488-MEK5 binding to MEKK2 mutant. percent response, % at 10 µM; in the data active means percent response above about 24%, passing the limit was not always enough
MEKK3 PB1 HTS: modulators of MEKK3-MEK5 PB1 binding, primary screen, biochemical, wildtype MEKK3, multiplex bead flow cytometry, Alexa488-MEK5 | 1.4% of 290,000 active | bead-based flow cytometry, Alexa488-MEK5 binding to MEKK3; actives lie on both sides; 0 = blocked by unlabeled MEK5, 100 = vehicle | AID 1529, 2009 | Mitogen-activated protein kinase kinase kinase 3 (Homo sapiens), Q99759 | binding response (% of control), % at 10 µM;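 active means binding response more than 3 SD above or below the average of its plate-row segment, actives on both sides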;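 further: Alexa488 bead fluorescence after subtracting the streptavidin-only scavenger bead signal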
GRK2 aptamer HTS: compounds blocking aptamer binding on GRK2 – biochemical, human GRK2, bead flow cytometry, HTS, primary screen; AID 488847, 2010; inhibition of aptamer binding, % at 10 µM; 0.59% of 330,000 active; FAM-aptamer displacement from GRK2;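 active means inhibition of aptamer binding above 40%, roughly 3 SD of noise, on plates passing a quality check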;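 further: median bead fluorescence of bound FAM aptamer so fluorescent compounds give negative values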
Target sequence (P25098 whole entry, looked up): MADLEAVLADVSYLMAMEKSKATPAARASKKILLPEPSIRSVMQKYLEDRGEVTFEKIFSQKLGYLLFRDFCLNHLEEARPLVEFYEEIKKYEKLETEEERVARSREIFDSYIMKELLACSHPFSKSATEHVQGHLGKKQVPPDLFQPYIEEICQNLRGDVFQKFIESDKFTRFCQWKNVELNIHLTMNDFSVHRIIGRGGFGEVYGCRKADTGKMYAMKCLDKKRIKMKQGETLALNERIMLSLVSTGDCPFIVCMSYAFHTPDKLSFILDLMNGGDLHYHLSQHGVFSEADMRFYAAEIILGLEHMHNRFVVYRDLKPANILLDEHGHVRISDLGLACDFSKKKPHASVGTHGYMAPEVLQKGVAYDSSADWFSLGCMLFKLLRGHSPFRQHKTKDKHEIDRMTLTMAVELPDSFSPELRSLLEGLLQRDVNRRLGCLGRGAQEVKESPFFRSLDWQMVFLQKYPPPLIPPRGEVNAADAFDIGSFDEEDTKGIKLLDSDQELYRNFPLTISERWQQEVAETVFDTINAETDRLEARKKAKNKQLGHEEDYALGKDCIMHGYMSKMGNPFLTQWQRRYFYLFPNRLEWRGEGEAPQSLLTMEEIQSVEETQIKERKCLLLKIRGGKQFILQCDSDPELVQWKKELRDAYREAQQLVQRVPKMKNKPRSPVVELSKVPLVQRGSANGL
GRK2 inh confirm: GRK2 aptamer-displacing inhibitors, retest, confirmation, biochemical, cherry pick 1, bead flow cytometry. shares compounds with GRK2 aptamer HTS. bead-bound GRK2, FAM-aptamer displacement. aptamer displacement, % at 10 µM. 4% of 2,000 active. AID 504451, 2011;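 active means aptamer displacement above 40%, near three times the noise of non-fluorescent compounds, on plates passing quality checks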;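 further: negative values mostly reflect intrinsic compound fluorescence rather than true enhancement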
Aptamer quench SP: counter-screen for GRK2 aptamer inhibitors: fluorescent aptamer quenchers. 2,000 tested, under 10 active. fluorescence response (% of DMSO), % at 10 µM. Carboxyfluorescein RNA aptamer on beads, flow cytometry quenching; hits give low values. AID 504580. shares compounds with GRK2 aptamer HTS;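 active means compounds that quench the bead-bound fluorescent RNA probe, cutting fluorescence to under half of the solvent control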;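 further: counterscreen run without GRK2 so only probe quenching by compound is measured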
GRK2 confirm 2: GRK2 aptamer-displacing inhibitors, hit retest, confirmation, biochemical, cherry pick 2, bead flow cytometry; bead-bound GRK2, FAM-aptamer displacement; inhibition of aptamer binding, % at 10 µM; shares compounds with GRK2 aptamer HTS; AID 504782, 2011; 360 tested, under 10 active;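 active means inhibition of aptamer binding above 40%, about triple the noise seen with nonglowing compounds, on plates passing quality control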;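 further: negative values mostly come from compounds that fluoresce themselves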
FAM quench SP: counter-screen for GRK2 binding hits: quenchers of fluorescent RNA aptamer; carboxyfluorescein RNA aptamer beads, flow cytometry quenching; hits give low values; fluorescence response vs DMSO, % at 10 µM; shares compounds with GRK2 aptamer HTS; AID 588494; 360 tested, under 10 active;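 active means response vs DMSO under 50%, meaning signal dropped by over half, treated as fluorescence quencher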;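 further: labelled aptamer on streptavidin beads without GRK2 as a quench counter-screen; 100% = bead fluorescence of DMSO wells and lower means quenching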
Numbers without * were called inactive; nt = no result shown. This is a sample that favours compounds with a hit; in the whole collection about 2.5% have one here.

SMILES	MEKK2wt PB1 HTS	MEKK2 mut-MEK5	MEKK3 PB1 HTS	GRK2 aptamer HTS	GRK2 inh confirm	Aptamer quench SP	others
C(=N\NC1=Nc2cccc3cccc1c23)/c1ccccc1	92.0	1.0	101.0	0.0	nt	nt
CCOc1ccc(Oc2ccc(NC(=O)[C@@H](NC(N)=O)[C@@H](C)CC)cc2)cc1	111.0	4.0	111.0	96.0*	5.8	98.4
Cc1cc(C)n(-c2nc(NCCO)c3c4c(sc3n2)CCCC4)n1	101.0	3.0	100.0	9.0	nt	nt
Cc1cccc2cc(-c3ccccc3)c(-c3ccccc3)c[n+]12	80.0	-2.0	86.0	44.0*	18.2	62.5
CC(=O)c1c(C)[nH]c(C(=O)CN2C(=O)NC(C)(c3ccc(C)cc3)C2=O)c1C (stereo not drawn)	89.0	-8.0	93.0	54.0*	-2.1	102.6
O=C(COC(=O)c1ccc(Br)c(S(=O)(=O)N2CCOCC2)c1)NC1CC1	nt	nt	nt	0.0	nt	nt
C=C(C)CN(CC)C(=O)Cn1cnc2c(oc3ccccc32)c1=O	95.0	-5.0	97.0	0.0	nt	nt
Cc1cccc(C)c1NC(=O)COC(=O)COc1ccc2c(C)cc(=O)oc2c1	96.0	-3.0	95.0	2.0	nt	nt
COc1ccc2c(C)cc3nncn3c2c1	100.0	-5.0	101.0	0.0	nt	nt
CCCCn1c(CNC(=O)C23CC4CC(CC(C4)C2)C3)nnc1SCC(=O)Nc1nnc(C)s1	116.0	11.0	112.0	2.0	nt	nt
O=c1[nH]c(CN2CCN(C/C=C/c3ccccc3)CC2)nc2ccccc12	111.0	6.0	105.0	2.0	nt	nt	GRK2 confirm 2=19.1;FAM quench SP=98.0
NC(=O)c1ccsc1NC(=O)COC(=O)CNC(=O)c1ccc(F)cc1	nt	nt	nt	55.0*	-1.1	103.7
CC(C)(C)c1ccc(C(=O)NN2C(=O)CSC2=S)cc1	101.0	3.0	101.0	55.0*	-4.5	98.4
CCOc1ccc(CNC(=O)c2cccc(NC(=O)C3=C(C)OCCS3)c2)cc1	99.0	2.0	100.0	0.0	-0.1	99.1
C=CCNC(=S)NNC(=O)C(CCCC)CC(O)COCC(C)C (stereo not drawn)	81.0	-22.0	82.0	45.0*	3.6	101.2
CNC(=O)NC(=O)COC(=O)c1n[nH]c2ccccc12	102.0	-3.0	98.0	45.0*	-0.3	98.2
CCOc1ccccc1N(C(=O)Cn1nnnc1-c1ccc(C)o1)C(CC)C(=O)NC(C)(C)C (stereo not drawn)	105.0	2.0	104.0	97.0*	-1.4	102.2
Cc1cccc(-c2n[nH]c(=S)n2/N=C/c2ccco2)c1	100.0	1.0	106.0	1.0	nt	nt
OC1(c2cccc(C(F)(F)F)c2)CCN(Cc2nnnn2Cc2ccccc2)CC1	98.0	-3.0	99.0	93.0*	0.8	94.0
Cc1onc(-c2ccccc2)c1C(=O)NCC1CCCO1 (stereo not drawn)	106.0	5.0	103.0	91.0*	-2.0	98.8
Cc1cccc(NC(=O)CCc2ccccc2)c1C	98.0	0.0	96.0	85.0*	-4.5	98.4
CSCCC(NS(=O)(=O)c1ccccc1F)C(=O)NCc1cccs1 (stereo not drawn)	nt	nt	nt	61.0*	1.1	115.9
CCOc1ccc(/C=C/C(=O)c2ccccc2)cc1	94.0	-6.0	95.0	2.0	nt	nt
O=C(COC(=O)Cc1ccc(F)cc1)NCc1ccco1	102.0	-2.0	95.0	52.0*	21.8	92.6
CC1CCN(c2c(NCC3CCC(C(=O)NCc4ccccc4)CC3)c(=O)c2=O)CC1 (stereo not drawn)	100.0	-2.0	110.0	2.0	nt	nt
SMILES	MEKK2wt PB1 HTS	MEKK2 mut-MEK5	MEKK3 PB1 HTS	GRK2 aptamer HTS	GRK2 inh confirm	Aptamer quench SP	others
CCOC(=O)c1cnc2c(C#N)c(C)nn2c1C	103.0	0.0	99.0	47.0*	-4.4	99.9
CC(=O)OCC(=O)N1CCN(c2ccc([N+](=O)[O-])cc2)CC1	110.0	3.0	112.0	3.0	nt	nt
COCCN(C)Cc1cn(-c2ccc(F)cc2F)nc1-c1ccccc1C	102.0	3.0	100.0	0.0	nt	nt
CCC(=O)Oc1ccc2c(C)cc(=O)oc2c1C(=O)CC	80.0	-15.0	77.0	100.0*	2.8	101.2
CCc1cccc(C)c1NC(=O)CC(C)(C)CC(=O)O	90.0	-10.0	92.0	nt	nt	nt
Cc1ccc2nc(N3CCN(C(=O)CCCC(=O)O)CC3)nc(-c3ccccc3)c2c1	108.0	8.0	110.0	7.0	nt	nt
COc1ccc(-n2c3nc4ccccc4nc3c3c(=N)oc(C)nc32)cc1	105.0	5.0	105.0	86.0*	nt	nt	GRK2 confirm 2=-0.9;FAM quench SP=100.0
CC1CN(C(=O)Nc2ccc(Br)cc2Cl)CC(C)O1 (stereo not drawn)	104.0	0.0	102.0	4.0	nt	nt
CCc1nnc(NC(=O)CCC(=O)NC2CCCC2)s1	104.0	4.0	100.0	0.0	nt	nt
CCOc1cc(/C=C2\SC(=NC)N(C)C2=O)c(Br)cc1OC(C)=O	108.0	8.0	104.0	74.0*	-0.2	92.2
CCOc1ccc(NC(=O)CC2C(=O)N(CC)C(=S)N2CCNC(C)=O)cc1 (stereo not drawn)	96.0	-3.0	94.0	70.0*	nt	nt	GRK2 confirm 2=10.6;FAM quench SP=100.0
COc1ccc(CC(=O)NNC(=O)COc2ccc(F)cc2)cc1S(=O)(=O)N1CCOCC1	nt	nt	nt	41.0*	-3.8	94.6
COC(=O)\C(C(C)=O)=C(/C=C/C=C/C=C/N(C)C)N(C)C	94.0	-2.0	97.0	71.0*	35.5	94.9
CNC(=O)c1ccsc1NC(=O)CS(=O)(=O)c1ccccc1	nt	nt	nt	1.0	nt	nt	GRK2 confirm 2=10.6;FAM quench SP=100.0
COc1ccc(-c2c(C#CC(C)(C)O)c3ccccc3n2C)cc1	nt	nt	nt	94.0*	nt	nt	GRK2 confirm 2=-10.6;FAM quench SP=96.0
CCOC(=O)Nc1ccc2c(c1)nc(CN1CCN(C(C)=O)CC1)n2C	101.0	-1.0	101.0	68.0*	-0.5	104.3
COc1ccc(C(C(=O)NC2CCCC2)N(C(=O)c2snc(-c3ccc(F)cc3)c2N)c2ccc(F)cc2)cc1 (stereo not drawn)	94.0	-4.0	100.0	72.0*	7.7	102.9
COC(=O)CCC(=O)Nc1ccc(S(=O)(=O)Nc2cc(OC)nc(OC)n2)cc1	111.0	15.0	110.0	38.0	2.5	98.2
